Where “and” joins values, the source holds several entries; their conditions need not be identical. Equal entries are not always repeated. The campaign covered roughly 430,000 compounds. About 2,600 (0.6%) were called active. Cut-off read from the data, not from the text of the source: active = inhibition mostly above about 37% (no sharp cut-off); inactive = mostly below about 20%. Many of the other results were omitted from the sample, so actives are more common in it than they were.

For this assay, the system named is PriA–SSB C-terminal tail interaction (Klebsiella pneumoniae). The assay can be described thus: inhibitors of Klebsiella pneumoniae PriA binding to SSB C-terminal tail, primary screen, biochemical, AlphaScreen (AID 1272365).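 For inhibition: plate controls were negative control peptide for no effect and reference peptide for full effect.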 The following applies: AlphaScreen SSBct-PriA binding, biotinylated peptide; at 33 µM, active compounds read high. A general note: Bead proximity is the source of the signal in Alpha formats.
As a reminder, the inhibition is the drop in the measured response relative to a control, in per cent. On to `Cn1nc(CNS(=O)(=O)/C=C/c2ccccc2)c2c1CCCC2`, for which the inhibition is -3% (inactive).

Consider `Cc1ccc(N2CCn3c2nc2c3c(=O)n(CCN3CCOCC3)c(=O)n2C)cc1Cl`, for which the inhibition was 0% (inactive). With `Cc1nn(C)c(C)c1S(=O)(=O)NCC1CCN(c2ccccn2)CC1`, the inhibition was 2% (inactive). On to `CC(C)CC(COCc1ccc(Cl)cc1)N1CCN(C(=O)c2ccc(C(F)(F)F)cc2)CCC1=O` (configuration not stated), for which the inhibition was -5.16% (inactive). Then `Cc1cccc(CCNS(=O)(=O)c2ccc(S(=O)(=O)NC3CCCC3)cc2)c1`, with -8.63% (inactive); and `CCOc1cc(/C=C2/N=C(c3ccc(C(C)(C)C)cc3)OC2=O)cc(Cl)c1OS(C)(=O)=O`, with 62.1% (active). `COc1cccc(OC)c1C(=O)N1CCN(Cc2cccnc2)CC1`: the inhibition is 49% (active).

On to `COc1ccc(OC)c(Nc2nc(CC(=O)N3CCc4ccccc43)cs2)c1`, for which the inhibition was 12% (inactive). With `CCn1cc(NC(=O)N2CCCc3ccccc32)c2ccccc21` the figure was 2% (inactive); with `Cc1ccc2cccc(C(=O)N3CC(S(=O)(=O)Cc4ccco4)C3)c2n1`, -1% (inactive). For `O=C(Nc1nc2ccccc2s1)C(=O)NC1CC1`, the inhibition was 3% (inactive). With `CCOC(=O)c1ccc(NC(=O)c2cc(=O)[nH]cn2)cc1`, the inhibition was -18% (inactive).

Take `COc1cccc(CCNC(=O)C2CS(=O)(=O)CN2C(=O)c2ccccc2)c1` (configuration not stated): the inhibition was -9% (inactive). `O=C(c1ccc([N+](=O)[O-])o1)N1CCN(c2ncnc3c2nnn3-c2cccc(F)c2)CC1`: the inhibition is -10% (inactive). Take `O=C(NCCCn1ccnc1)c1cc(-c2ccccc2)on1`: the inhibition is 2.55% (inactive).

For the compound `COc1ccc(Cn2c(CO)cnc2SCC(=O)Nc2cccc3ccccc23)cc1`, the inhibition was 41% (active). Then `CC(=O)Nc1ccc(S(=O)(=O)N2CCN(S(=O)(=O)c3ccc(C)cc3)CC2)cc1`, with -19% (inactive); and `O=C(C[C@H]1C/C=C/CCCC(=O)OC[C@H]2CCCN2C1=O)NCCO`, with -5.28% (inactive); and `COc1ccc(N2CCN(c3ccc([N+](=O)[O-])nc3)CC2)cc1`, with 3.99% (inactive). With `Nc1[nH]nc2nc(-c3ccccn3)ccc12` the figure was 94.2% (active); with `O=C(c1cccs1)c1ccc(CNS(=O)(=O)CCOc2ccccc2)s1`, -4% (inactive).

Regarding `CCc1ccc(S(=O)(=O)NN=Cc2ccc3c(c2)OCO3)cc1`, the inhibition is -15.4% (inactive). With `O=C1c2ccccc2C(=O)c2c1cccc2N1CCN(Cc2ccccc2)CC1`, the inhibition is 50.5% (inactive). Regarding `CN1CCCc2cc(CCNC(=O)c3ccc(Br)cc3)ccc21`, the inhibition is 18% (inactive) and -16% (inactive). For `Cn1cccc1-c1noc(CNC(=O)c2n[nH]c(=O)c3ccccc23)n1`, the inhibition was -3% (inactive). With `COc1cc(C(CCN2CCN(c3ccccc3)CC2)c2c(OC)cc(OC)c3ccc(=O)oc23)cc(OC)c1OC` (configuration not stated), the inhibition is -0.54% (inactive). With `O=C(NCCc1ccccc1)NCCC(O)c1ccccc1` (configuration not stated), the inhibition was -6% (inactive). Then `O=C(NCc1ccc2c(c1)OCO2)c1csc(Nc2ccccc2)n1`, with 0% (active); and `CCOc1ccc(S(=O)(=O)NCCCn2nc(-c3ccncc3)ccc2=O)cc1`, with -20% (inactive). In the case of `Cc1ccc2cc(CCNC(=O)c3c(-c4ccccc4Cl)noc3C)c(=O)[nH]c2c1`, the inhibition is 4.89% (inactive). Consider `O=C1COc2ccc(C(=O)COC(=O)c3ccccc3Cl)cc2N1`, for which the inhibition was -1.39% (inactive). Then `COc1ccc(SCCC(=O)Nc2nc(-c3ccccn3)cs2)cc1`, with 81% (active).

As for `CN1C(=O)C(C)(C)COc2ccc(NC(=O)c3ccc(Cl)cc3)cc21`, the inhibition is 18% (inactive). With `COc1ccc(C)cc1NC(=O)CSc1ncc(-c2ccccc2)n1C`, the inhibition is -3% (inactive). For `CN(C)CC#CCNC(=O)c1c(F)cccc1Cl`, the inhibition was -2% (inactive). For `COc1ccccc1C(=O)N1CCN=C1SCc1cccnc1`, the inhibition is -0.73% (inactive). In the case of `O=C(CN1C(=O)COc2ccc(Cl)cc21)Nc1ccc(N2CCOCC2)cc1`, the inhibition is -6.86% (inactive). As for `COC(=O)/C=C1\SC(=NNC(=O)c2ccccc2)NC1=O`, the inhibition was -6.67% (inactive).

For the compound `CC(C)(CC(=O)NCc1ccc(F)cc1)CC1=NS(=O)(=O)c2ccccc2N1`, the inhibition is -14% (inactive). With `CCc1cc(=O)[nH]c2nnc(SCC#N)n12` the figure was -14% (inactive); with `Cc1cc(-c2csc(Nc3ccccn3)n2)c(C)o1`, 2% (inactive).

Regarding `CCOc1ccc2nc(N(CCN(C)C)C(=O)c3ccc(S(=O)(=O)N4CCC(C)CC4)cc3)sc2c1`, the inhibition was 29% (inactive). Consider `COCCCNC(=O)C(=O)Nc1ccc(Cl)cn1`, for which the inhibition is -18% (inactive). Turning to `CCN(c1ccc(NC(=O)COC(=O)CCc2nc3ccccc3n2-c2ccccc2)cc1)C(C)C`, the inhibition is 55.2% (active). For `O=C(COC(=O)c1cccc(I)c1)c1ccc([N+](=O)[O-])cc1`, the inhibition was 38% (active).

`C=C1Cn2c(nnc2-c2ccc(Br)cc2)S1`: the inhibition was 97% (active).

Take `Cc1ccnc(N/C=C(/NC(=O)c2ccccc2)C(=O)N/N=C/c2ccc(Cl)cc2)n1`: the inhibition entry was “inactive”. As for `Cc1nc2ccccc2c(=O)n1-c1ccc(F)c(NC(=O)c2ccccc2Cl)c1`, the inhibition was 3% (inactive). Take `O=C(COc1ccc(Cl)cc1Cl)NCC(=O)N/N=C\c1cccs1`: the inhibition is -6% (inactive).

Consider `COc1ccc(NC(=O)NCc2ccc3c(c2)OCO3)c(OC)c1`, for which the inhibition is -0.59% (inactive).

With `COc1cccc2cc(C(=O)C3=C(O)C(=O)N(CCN(C)C)[C@@H]3c3ccccc3F)oc12`, the inhibition was -20% (inactive). As to `COC(=O)c1ccccc1NC(=O)c1snnc1C`, the inhibition is -11% (inactive). As to `COc1ccc(-c2nnc(SCC(=O)Nc3cccnc3Cl)n2C)cc1`, the inhibition was 2.83% (inactive).

Consider `COc1ccc(S(=O)(=O)N2CCOCC2)cc1NC(=O)CSc1ncnc2ccccc12`, for which the inhibition is -9.78% (inactive). As to `O=C(c1cc2ccccc2o1)N1CCN(C(=O)C2CC2c2ccccc2)CC1` (configuration not stated), the inhibition was 2% (inactive). With `O=C(Oc1ccccc1[N+](=O)[O-])N(c1ccccc1)c1ccccc1` the figure was 39% (active); with `Cc1c(S(=O)(=O)CCNC(=O)NCc2cccs2)c2ccccc2n1C`, -1% (inactive). In the case of `O=C(NNC(=O)c1ccccc1[N+](=O)[O-])Nc1ccccc1C(F)(F)F`, the inhibition is -2.15% (inactive).

Take `COCCOCc1ccc(O)c2ncccc12`: the inhibition is 114% (active). For `CS(=O)(=O)N1CCN(C(=O)c2cnn3c2OCCC3)CC1`, the inhibition is 6% (inactive). On to `CCOc1ccc(-c2ccc(=O)n(CCNC(=O)C3CC3)n2)cc1`, for which the inhibition was 6% (inactive). Take `Cc1ccc(NS(=O)(=O)c2ccc(N/N=C/c3ccccc3OCC(=O)O)c([N+](=O)[O-])c2)c(C)c1`: the inhibition entry is “active”.

The values above are taken from PubChem BioAssay AID1272365 (Small Molecule Screening Facility, UW Madison, 2018).
